# Laboratory results published in PubChem BioAssay AID1974 (The Scripps Research Institute Molecular Screening Center, 2009).
# In all, about 300,000 compounds went through this assay and about 3,200 (1.1%) were called active. This is one part of a sample in which actives are shown more often than they occur. A number with no mark means an inactive call.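 The calls were made as follows: active = inhibition above the campaign mean inhibition plus 3 SD (cut at about 35% in these data); inactive = the rest.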
# Target: Glutathione S-transferase omega-1 (Homo sapiens) (UniProt P78417)
# Test: inhibitors of recombinant GSTO1, primary screen, counter-screen for RBBP9 inhibitor project, biochemical, fluorescence polarization (AID 1974);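 also: 0% = GSTO1-1 with DMSO and 100% = wells lacking GSTO1-1 enzyme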
# Settings: recombinant GSTO1, activity-based probe fluorescence polarization; at 5.96 µM; active compounds read high
# Chain of Glutathione S-transferase omega-1 (Homo sapiens) (P78417 whole entry, looked up): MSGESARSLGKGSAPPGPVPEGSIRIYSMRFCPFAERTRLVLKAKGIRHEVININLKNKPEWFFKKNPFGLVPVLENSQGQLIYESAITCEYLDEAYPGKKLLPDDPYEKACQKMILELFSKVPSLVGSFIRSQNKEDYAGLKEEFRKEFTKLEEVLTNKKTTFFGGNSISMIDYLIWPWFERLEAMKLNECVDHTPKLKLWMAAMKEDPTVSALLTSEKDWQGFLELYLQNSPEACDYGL
row,Compound,inhibition
1,Cc1nn(Cc2ccccc2)c2c1C(c1ccccc1)C(C#N)=C(N)O2 (stereo unspecified),6.98%
2,CCCc1nc2ccccc2c(=O)n1/N=C/c1ccc(O)c(O)c1,45.8% (active)
3,CCOc1ccc(NC(=O)CCC(=O)N/N=C/c2ccc([N+](=O)[O-])s2)cc1,5.9%
4,CC(=O)c1c(-c2ccccc2)c2ccccc2[nH]c1=O,-2.94%
5,COc1ccc(CNC(=O)C2(CC3CC(c4ccccc4)=NO3)CCN(C(=O)c3cccc(O)c3)CC2)cc1 (stereo unspecified),-2.65%
6,CCOc1ccc(/C=N/NC(=O)CSc2ccccn2)cc1O,1.26%
7,C/C(=N/Nc1ccc(Cl)cc1)c1cnnc(-c2ccccc2)n1,-2.69%
8,O=S(=O)(NCCS(=O)(=O)N1CCN(c2ccccc2)CC1)c1ccc(F)cc1,-12.9%
9,CC1(C)C/C(=N/Nc2ccc([N+](=O)[O-])cc2[N+](=O)[O-])C(C)(C)O1,-2.6%
10,Cc1onc(-c2c(F)cccc2Cl)c1C(=O)N(C)CC(=O)Nc1cccc(F)c1,6.99%
11,Cc1cc(NC(=O)C(C)N2C(=O)c3ccccc3S2(=O)=O)no1 (stereo unspecified),12.5%
12,O=S(=O)(O)Oc1c[nH]c2ccccc12,62.3% (active)
13,COc1ccc(-c2csc3ncnc(N4CCN(S(=O)(=O)c5cccc(F)c5)CC4)c23)cc1,-26.4%
14,COc1ccc(-c2cc(=O)c3c(O)cc(O[C@@H]4O[C@H](CO[C@@H]5O[C@@H](C)[C@H](O)[C@@H](O)[C@H]5O)[C@@H](O)[C@H](O)[C@H]4O)cc3o2)cc1O,6.25%
15,CSc1ccc(NC(=O)/C=C/C(=O)O)cc1,0.81%
16,Cc1ccc(S(=O)(=O)N2[C@@H](c3ccccc3F)C(C(=O)O)=CC[C@H]2c2ccc(Cl)cc2)cc1,-60.4%
17,CCCC(=O)Nc1ccc2c(c1)nc(CCNC(=O)c1ccco1)n2C,5.94%
18,CC(OC(=O)CNC(=O)c1cccc(F)c1)C(=O)NC1CCCCC1C (stereo unspecified),3.44%
19,O=C(Cc1ccc(Cl)cc1)NC(=S)Nc1ccccc1O,-0.02%
20,Cc1ccc(Cn2nnc3c(=O)[nH]c(C4CCN(S(=O)(=O)/C=C/c5ccccc5)CC4)nc32)cc1,-24.4%
21,CC(C)(C)n1cnnc1Sc1ccc([N+](=O)[O-])cn1,39.1% (active)
22,CN(C)[C@@H]1C(=O)C(C(N)=O)=C(O)[C@@]2(O)C(=O)C3=C(O)c4c(O)ccc(Cl)c4[C@@H](O)[C@H]3C[C@@H]12,69.1% (active)
23,CCc1nnc(NC(=O)CCC(=O)O)s1,3.28%
24,Clc1ccc(C2=CSC3=Nc4cccc5cccc(c45)N23)cc1,58.2% (active)
25,CC1(OC(=O)C2CCCC2)C(=O)C=C2C=C(c3ccc(C#N)cc3)OC=C2C1=O (stereo unspecified),24.5%
26,COCC(C)OC(=O)c1c(N)n(CCCN2CCOCC2)c2nc3ccccc3nc12 (stereo unspecified),11.9%
